# The sample as a whole holds a higher share of hits than the screen did.
# ER stress death: ER stress cell death inhibition; CSM14.1 thapsigargin ER stress survival, ATP luminescence; relative survival (cellular ATP), % at 15 µg/mL (by protocol); hit rate 0.33% among 48,000;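 active means survival measured by cellular ATP above 50% at 15 µg/ml in the first screen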;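 further: cell death triggered by about 15 µM thapsigargin; ATP read 24 h after thapsigargin was added; plate controls were thapsigargin with DMSO for no effect and DMSO without thapsigargin for full effect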
# * = called active by the depositor.
SMILES,ER stress death
CCn1c2ccccc2c2cc(CN3CCN(C(=O)c4cc(OC)c(OC)c(OC)c4)CC3)ccc21,113.0*
CCn1c2ccccc2c2cc(CN3CCN(C(=O)c4ccncc4)CC3)ccc21,16.6
CCOc1ccccc1N1CCN(C(=O)c2cccc(Cl)c2)CC1,10.7
O=C1NC(=O)N(c2ccccc2)C(=O)/C1=C\c1ccccc1OCc1ccc(F)cc1,3.9
COCCNC(=O)/C(=C/c1ccc(C(C)C)cc1)NC(=O)c1ccccc1,2.0
CCOc1ccccc1N1CCN(C(=O)c2sc3ccccc3c2Cl)CC1,125.3*
COc1cccc(C2=NN(C(=O)c3ccc(C(C)(C)C)cc3)C(O)(C(F)(F)F)C2)c1 (stereo not given),1.3
COc1ccc(C(C)=O)cc1N1C(=O)C2C3C=CC(C3=C(c3ccccc3)c3ccccc3)C2C1=O (stereo not given),77.2*
COc1ccc(C(C)=O)cc1N1C(=O)C=CC1=O,-7.1
O=C(C(c1ccccc1)c1ccccc1)N1CCN(Cc2ccncc2)CC1,-2.0
Cc1c(-c2cccs2)nc2ccccc2c1C(=O)O,-3.1
CCOC(=O)c1ccc(N=Cc2cccc(OC)c2O)cc1,-1.1
C=CCOc1ccc(/C=C2\C(=O)C(C(=O)OC)=C(C)N2c2ccc(F)cc2)cc1,4.2
CCn1c2ccccc2c2cc(CN3CCN(Cc4ccc(OC)c(OC)c4OC)CC3)ccc21,-3.5
CCn1c2ccccc2c2cc(CN3CCN(Cc4ccccc4OC)CC3)ccc21,-1.8
COc1ccc(C(=O)N/C(=C\c2ccccc2)C(=O)NCCCN(C)C)cc1,-0.6
O=S(=O)(/N=C(/c1ccc(F)cc1)N1CCOCC1)c1ccccc1,3.3
O=C1c2cccc([N+](=O)[O-])c2C(=O)N1CC(=O)N1c2ccccc2Sc2ccc(C(F)(F)F)cc21,1.8
Cc1ccccc1C(=O)N1CCN(Cc2ccccc2)CC1,-1.2
O=C(C(c1ccccc1)c1ccccc1)N1CCN(Cc2ccc(F)cc2)CC1,63.0*
C/C(=N\N=C\c1ccccc1)C1C(=O)c2ccccc2C1=O,-1.5
O=c1c(Cl)c(Cl)cnn1Cc1ccc(Br)cc1,3.1
COc1cccc(NC(=O)CCN2C(=O)/C(=C/c3ccc(C)cc3)SC2=S)c1,8.5
CCOc1cccc(C(=O)Nc2nnc(C)s2)c1,4.5
Cc1cc(Cl)cc(C)c1OCCCCCCn1ccnc1,54.7*
SMILES,ER stress death
Cc1ccc(N2CC(C(=O)Nc3c(C)cc(C)cc3C)CC2=O)cc1 (stereo not given),3.0
Cc1ccc(C(C)C)c(OCC(O)Cn2cnc3cc(C)c(C)cc32)c1 (stereo not given),-5.6
CCCOc1ccc(C(=O)Nc2ccccc2-c2ccccc2)cc1,-3.1
CCOc1ccc(Br)cc1/C=C1/C(=O)NN(c2ccccc2)C1=O,-1.5
COc1ccc(NC(=O)CCN2C(=O)/C(=C\c3cccc(OC)c3)SC2=S)cc1,25.9
COc1ccc(CCNC(=O)/C(=C/c2ccc(Cl)cc2)NC(=O)c2ccc(C)cc2)cc1OC,0.1
CC(C)(C)c1ccc(C(=O)N2N=C(c3cccnc3)CC2(O)C(F)(F)F)cc1 (stereo not given),55.2*
COc1ccc(CCNC(=O)/C(=C/c2ccc(C(C)C)cc2)NC(=O)c2ccccc2)cc1OC,79.3*
CCn1c2ccccc2c2cc(CN3CCN(Cc4cc(OC)c(OC)cc4OC)CC3)ccc21,-6.2
CC(C)(C)c1ccc(C(=O)N2N=C(c3ccc([N+](=O)[O-])cc3)CC2(O)C(F)(F)F)cc1 (stereo not given),12.2
Cc1ccc(-c2csc(NC(=O)CC(C)C)n2)c(C)c1,-4.5
COC(=O)c1sccc1NC(=O)c1cccc2ccccc12,7.2
CCn1c2ccccc2c2cc(CN3CCN(C(=O)c4ccc(OC)c(OC)c4)CC3)ccc21,121.9*
CCOCCOC(=O)c1ccc(NC(=O)c2ccc(OC)c(OC)c2)cc1,2.4
COc1ccc(C(=O)N2CCN(S(=O)(=O)c3ccc(Cl)cc3)CC2)cc1,5.4
CCOC(=O)/C(=C1/OC(=O)c2ccccc21)c1ccc([N+](=O)[O-])cc1,10.5
COCCCNC(=O)c1cc(C(=O)OC)cc([N+](=O)[O-])c1,5.7
CC(=O)c1cccc(N2C(=O)C3C4C=CC(C4=C(C)C)C3C2=O)c1 (stereo not given),0.8
COc1ccc(S(=O)(=O)N(CCO)Cc2ccccc2)cc1,11.8
O=C(CSc1nnc(-c2cccs2)n1-c1ccccc1)c1ccccc1,3.0
Cc1cc(C)c(OCCCCn2ccnc2)c(C)c1,-4.5
Cc1cc(OCCCCCn2ccnc2)cc(C)c1Cl,37.0
Cc1cccc(C(=O)Nc2ccc(Cl)cc2C)c1,0.5
COc1cccc(NC(=S)NC(=O)c2cccs2)c1,-8.2
COc1ccc(OC)c(NC(=O)C(=O)NNS(=O)(=O)c2ccccc2)c1,-1.0
SMILES,ER stress death
O=C(CCNC(=O)/C(=C\c1ccccc1)NC(=O)c1ccco1)OCc1ccccc1,7.6
O=C1S/C(=C/C=C/c2ccccc2)C(=O)N1CNc1ccc(F)cc1,2.3
O=C(CN1CC[n+]2c(-c3cccs3)csc21)c1ccccc1,58.6*
Cc1ccc(C)c(NC(=O)c2c(-c3ccccc3Cl)noc2C)c1,-1.4
CC(C)COc1ccc(C(=O)N/C(=C/c2ccccc2)C(=O)NCC(=O)OCc2ccccc2)cc1,80.4*
CCOc1ccccc1NC(=O)CSc1nc2ccccc2s1,3.0
O=C(CC(c1ccccc1)c1ccccc1)N1CCN(Cc2ccccc2)CC1,9.1
Cc1ccccc1CN1CCN(C(=O)C(c2ccccc2)c2ccccc2)CC1,97.4*
Cc1ccccc1CN1CCN(C(=O)c2cccc(Cl)c2)CC1,1.6
COc1ccc(NC(=O)CCN2C(=O)/C(=C\c3ccc(C)cc3)SC2=S)cc1,51.0*
CC(=O)OC1CCC2(C)C(=CCC3C2CCC2(C)C3CC3CC=CCC32C(C)=O)C1 (stereo not given),3.5
CCOc1ccccc1N1CCN(C(=O)c2cc(OC)c(OC)c(OC)c2)CC1,-4.0

# Screening data: PubChem, Sanford-Burnham Center for Chemical Genomics
